# Measured values from PMC6919601, “Identification of Plasmodium dipeptidyl aminopeptidase allosteric inhibitors by high throughput screening” (PLoS ONE, 2019).
# Hit rate of the full screen: of about 110,000 compounds, about 230 (0.21%) showed an effect of 50% or more. The full list was thinned out, with strong results kept by preference.
# Target: DPAP1 (Plasmodium falciparum, UniProt Q8IIJ9)
# Assay: primary screen, percent inhibition; read by cleavage of a fluorogenic dipeptide substrate; higher = more effect of the substance
# Design: species or system P. falciparum D10 trophozoite lysates; single well
# 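Also: 30 min substrate incubation versus DMSO and 10 µM JCP410 controls.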
# Chain of DPAP1 (Q8IIJ9 whole entry, looked up): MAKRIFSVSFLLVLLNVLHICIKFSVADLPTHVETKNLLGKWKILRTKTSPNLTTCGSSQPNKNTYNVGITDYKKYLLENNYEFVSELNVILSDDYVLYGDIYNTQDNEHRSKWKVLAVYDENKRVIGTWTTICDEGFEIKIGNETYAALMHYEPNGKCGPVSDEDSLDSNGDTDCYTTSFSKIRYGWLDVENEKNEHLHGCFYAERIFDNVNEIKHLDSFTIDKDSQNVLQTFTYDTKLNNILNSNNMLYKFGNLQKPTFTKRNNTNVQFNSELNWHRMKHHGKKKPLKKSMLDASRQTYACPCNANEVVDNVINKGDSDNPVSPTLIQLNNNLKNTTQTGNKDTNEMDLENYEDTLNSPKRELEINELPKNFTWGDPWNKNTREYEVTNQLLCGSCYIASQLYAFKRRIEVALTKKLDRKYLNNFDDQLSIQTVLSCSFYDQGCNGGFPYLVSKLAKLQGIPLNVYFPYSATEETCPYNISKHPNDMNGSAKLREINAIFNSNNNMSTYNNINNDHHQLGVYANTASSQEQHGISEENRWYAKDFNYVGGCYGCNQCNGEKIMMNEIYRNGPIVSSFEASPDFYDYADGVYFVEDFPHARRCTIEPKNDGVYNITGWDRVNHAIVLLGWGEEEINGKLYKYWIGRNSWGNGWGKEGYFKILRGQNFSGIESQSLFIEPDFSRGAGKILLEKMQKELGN
row,SMILES,% Inhibition @ 10 uM [%]
1,CCNc1nc(-c2ccccc2)cs1,89.1
2,CCOC(=O)C1=C(O)/C(=C\c2cc(C)n(-c3ccccc3C(=O)OC)c2C)N=C1C,3.47
3,Cn1c2ccc(F)cc2c2nnc(S)nc21,74
4,O=C1/C(=C/c2ccc3nccnc3c2)CC/C1=C\c1ccc2nccnc2c1,-0.503
5,Cc1nc2ccc(S(=O)(=O)NC(C(=O)NCCc3ccccc3)C(C)C)cc2s1 (centres unmarked),-0.0115
6,Cc1ccc(CNC(=O)c2nn(C)c3c2CSc2ccccc2-3)cc1,51.6
7,CS(=O)(=O)c1sc2nc(-c3ccc(Br)cc3)cc(-c3ccccc3)c2c1N,-1.93
8,O=C(c1ccc(Br)cc1)N1CCN(c2ccc(F)cc2)CC1,0.815
9,Cc1ccc(C)c(-c2csc(Nc3ccc(C)c(Cl)c3)n2)c1,0.912
10,O=C1CC(c2nc(-c3ccccc3)cs2)C2(CCCCC2)O1 (centres unmarked),4.08
11,CCc1ccc(C2CC(=O)N3CN(Cc4ccccc4)CSC3=C2C#N)cc1 (centres unmarked),39.2
12,Cc1ccsc1CCN1CSC2=C(C#N)C(c3ccc(Cl)cc3)CC(=O)N2C1 (centres unmarked),51.6
13,C=C(C)Cn1c(=S)[nH]c2sc3c(c2c1=O)CCCC3,57.3
14,CC(Oc1ccc(F)cc1)C(=O)Nc1sc2c(c1C(N)=O)CCC2 (centres unmarked),2.44
15,Cn1cc(CC(=O)NCc2ccc(F)cc2)c2ccccc21,-4.76
16,O=c1ncn(-c2ccccc2F)c2ncccc12,-10.2
17,Cc1onc(-c2ccccc2Cl)c1C(=O)NCc1ccc2c(c1)OCO2,-6.92
18,Cc1ccc(C2=CC(c3cccs3)n3ncnc3N2)cc1C (centres unmarked),1.86
19,c1cncc(C(c2c[nH]c3ccccc23)c2c[nH]c3ccccc23)c1,92.4
20,Cc1cccc(-c2[nH]c3c(C#N)cnn3c2NCCC(C)C)c1,3.84
21,CCC(C(=O)NCc1ccc(OC(C)C)cc1)n1nc(C)c2sc3ccccc3c2c1=O (centres unmarked),2.8
22,CCCN1CCN(C(=O)Cn2cccc2C(=O)c2ccccc2)CC1,1.15

row,SMILES,% Inhibition @ 10 uM [%]
1,Cc1cc(C)c2nc(N3CCCC(C(=O)N4CCCCCC4)C3)sc2c1 (centres unmarked),1.8
2,O=C(NCC1CCCO1)c1noc2c1CSc1ccccc1-2 (centres unmarked),19.3
3,Cc1ccc2[nH]c3nc(S)nnc3c2c1,12.4
4,CN(Cc1ccccc1)Cc1ccc(O)cc1,-1.78
5,c1ccc2c(Cc3nn[nH]n3)c[nH]c2c1,85
6,O=C(Nc1cnc2ccccc2c1O)N1CCC(Cc2ccccc2)CC1,5.43
7,O=C(CN1CCOCC1)c1c[nH]c2ccccc12,7.5
8,Cc1nnc(NC(=O)CSc2nnc(CNC(=O)c3cccs3)o2)s1,-3.39
9,CCn1c(C(=O)NCc2ccccn2)cc2oc3ccccc3c21,-3.96
10,O=C(NC1CCCC1)N(Cc1ccc2c(c1)OCO2)C1CCN(Cc2ccccc2)CC1,-1.41
11,Clc1ccc(-c2nn3c(C4COc5ccccc5O4)nnc3s2)cc1 (centres unmarked),53.7
12,COc1ccccc1-n1c(CNC(=O)c2cccc(C)c2)nnc1SCC(=O)Nc1nccs1,2.12
13,O=c1c2c3c(sc2[nH]c(=S)n1-c1ccc(Cl)cc1)CCC3,62.5
14,CC1=CC2=NC(=O)/C(=C\c3ccc(OCc4ccccc4C)cc3)C(=N)N2O1,3.63
15,CCOc1cc(C2c3c(oc4ccccc4c3=O)C(=O)N2c2nc(C)c(C(C)=O)s2)ccc1O (centres unmarked),-0.828
16,CCOc1ccc(-c2cc(NC(=O)c3noc4c3COc3ccccc3-4)on2)cc1OCC,-1.72
17,CCN(C(=O)CCc1ccccc1)c1nc(-c2ccccc2)cs1,-0.426
18,N#CC1=C(N)Oc2[nH]nc(-c3ccncc3)c2C1c1ccncc1 (centres unmarked),3.92
19,CC1=C(C#N)C(c2cccnc2)C2=C(O)CC(C)(C)CC2=N1 (centres unmarked),-4.03
20,CS(=O)(=O)N(CC(=O)Nc1ccc2c(c1)OCCO2)c1cccc(F)c1,69.8
21,CCc1nc2ccccc2c(NC(=O)CN2CCCC2)c1C,-4.96
22,C#CCSc1nc(-c2ccccc2)cc(C(F)(F)F)c1C#N,-10.2

row,SMILES,% Inhibition @ 10 uM [%]
1,O=C(NCc1ccc2c(c1)OCO2)c1cc(-c2ccccc2F)no1,-2.07
2,COc1ccc(OC)c(C2CC(=O)N3CN(C4CCCCC4)CSC3=C2C#N)c1 (centres unmarked),9.77
3,Cc1ccc2nc(O)c3cc(C(=O)NCCc4ccsc4)sc3c2c1,1.72
4,COc1cc(C2C(C#N)=C(N)OC3=C2C(=O)CCC3)ccc1OCC(=O)Nc1ccc(C)cc1C (centres unmarked),0.851
5,Cc1ccc(-c2nc3cnn(-c4ccccc4)c(O)c-3n2)cc1,2
6,CCOC(=O)C1=C(CN2CCC3(CC2)OCCO3)NC(=O)NC1c1cccc(OC)c1OC (centres unmarked),93
7,Cc1ccc(-c2nc(CSCC(=O)Nc3cc(C)on3)c(C)o2)cc1,-2.14
8,O=C(Nc1ccccc1)c1nc2ccccc2s1,5.39
9,Cc1ccccc1OCC(O)CN1CCN(CC(O)COc2ccccc2C)CC1 (centres unmarked),-0.053
10,CCCCNc1cc(O)c(CC(=O)Nc2ccccc2)c2cc(OC)c(OC)cc12,25.7
11,CCOC(=O)CSc1nc(N)c(C#N)c(CC)c1C#N,20.6
12,COc1ccc(OC)c(C2C3=C(O)CCCC3=NC(C)=C2C(=O)Nc2ccccn2)c1 (centres unmarked),-8.82
13,Cc1nnc2c(Oc3ccc(-c4ccccc4)cc3)nc3ccccc3n12,-7.23
14,Cc1ccc(C2CC(=O)N3CN(C(C)c4ccccc4)CSC3=C2C#N)cc1 (centres unmarked),10.6
15,CCOC(=O)N1CCN(c2ccc(/C=C(\C#N)c3nc4ccccc4s3)o2)CC1,4.67
16,CC(Sc1nc(-c2ccccc2)c(-c2ccccc2)[nH]1)C(=O)O (centres unmarked),-3.04
17,O=C1N=C(N2CCN(C3=NC(=O)/C(=C\c4cccc(O)c4)S3)CC2)S/C1=C\c1cccc(O)c1,6
18,CCOc1ccc(C(=O)CCNCCC(=O)O)cc1,44.5
19,COc1ccccc1CNC(=O)Nc1noc2c1COc1ccccc1-2,-0.539
20,CCOC(=O)N1CCN(C(=O)CSc2nc(-c3ccc(C)cc3)cn2-c2ccc(OC)cc2)CC1,77.3
21,CC(C)CNCC(=O)Nc1sc2c(c1C(=O)Nc1ccc(Br)cc1)CCC2,-6.07
